Screening results (PubChem BioAssay)
FBW7 activator: activators of human E3 ligase FBW7. Q969H0. AlphaScreen FBW7–phospho-cyclin E peptide binding, activator screen. normalized activity (activation), % at 26.1 µM. actives 0.13% (n = 650,000); in the data active = normalized activity above about 1.9%;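 also: purified mutant Fbw7 with reduced substrate affinity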
MITF primary: blocks human microphthalmia-associated transcription factor. O75030. AlphaScreen MITF homodimerization, bead proximity signal. inhibition, % at 2.6 µM. actives 0.91% (n = 650,000). AID 1259374; in the data active = inhibition above about 50%;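 also: 0% = vehicle wells with protein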
GPR151 ag: activators of human GPR151 | PathHunter beta-arrestin GPR151 cells, luminescence | activation, % at 11.2 µM | actives 1% (n = 650,000) | Q8TDV0 | AID 1508602; in the data active = activation above about 4.9%;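 also: 0% = median of compound wells and 100% = cells with positive control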
TEAD-YAP block: TEAD-YAP interaction inhibition | HEK-TIYL cells, TEAD-Gal4/YAP UAS-luciferase luminescence | actives 1.4% (n = 640,000) | inhibition, % at 9.12 µM | AID 1259422; in the data active = inhibition above about 32%;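 also: 0% = median of test compound wells and 100% = reference inhibitor wells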
GPR151 confirm: human GPR151 activation, confirmation screen. activation, % at 11.2 µM. 6,700 tested, under 10 active. shares compounds with GPR151 ag. GPR151 PathHunter beta-arrestin cells, luminescence, 90 min; % of EA-reagent control over plate median;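 active = mean percent activation across replicates above the confirmation screen cutoff of 4.91%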
GPR119 ag: GPR119 activation, counter-screen for GPR151 activators. shares compounds with GPR151 ag. GPR119 PathHunter beta-arrestin cells, luminescence, 90 min; 0 = compound-well median, 100 = enzyme-acceptor control. activation, % at 11.2 µM. actives 0.3% (n = 6,700). AID 1508611;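 active = mean percent activation in the counterscreen above 29.09%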;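 also: counterscreen on off-target GPR119 to flag nonselective hits from the GPR151 activator screen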
Target sequence (Q8TDV5 whole entry, looked up): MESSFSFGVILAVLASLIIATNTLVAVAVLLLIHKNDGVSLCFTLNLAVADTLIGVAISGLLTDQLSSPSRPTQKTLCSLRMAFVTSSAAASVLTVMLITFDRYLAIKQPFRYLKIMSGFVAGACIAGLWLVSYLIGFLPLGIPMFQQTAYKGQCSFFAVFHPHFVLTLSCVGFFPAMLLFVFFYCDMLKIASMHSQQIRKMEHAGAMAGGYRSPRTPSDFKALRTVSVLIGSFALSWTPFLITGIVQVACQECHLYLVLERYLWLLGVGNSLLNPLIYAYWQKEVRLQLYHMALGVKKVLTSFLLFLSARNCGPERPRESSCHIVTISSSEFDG
The depositor's hits bear a star; . = no result shown. In the library only some 3.4% were active in any assay of this set; here they are far more common.

SMILES	FBW7 activator	MITF primary	GPR151 ag	TEAD-YAP block	GPR151 confirm	GPR119 ag
Cc1cccc2nc(CNc3ccc(I)cc3)cn12	0	2	-2	-50	.	.
COc1cc(S(=O)(=O)N(Cc2cccs2)C2CCCC2)ccc1-n1cnnn1	0	-1	1	-6	.	.
COC(=O)Nc1ccc(S(=O)(=O)N2CCCC(C(=O)O)C2)cc1 (stereo unspecified)	0	3	11*	2	0	-9
COc1ccc(C2CC(=O)C3=C(C2)NC(C)=C(C(=O)OC2CCCCC2)C3c2ccc([N+](=O)[O-])cc2)cc1OC (stereo unspecified)	0	14	1	7	.	.
CCC(Oc1ccccc1)c1nnc(NC(=O)Cc2ccccc2)s1 (stereo unspecified)	0	17	28*	4	0	-11
CCc1cccc(C)c1NC(=O)CCC(=O)O	0	-2	-1	-3	.	.
Cc1ccccc1N(CC(=O)NC(C)(C)C)C(=O)CCC(=O)Nc1nccs1	0	8	5.7*	0	-1	-12
CCOC(=O)c1c(NC(=O)c2cccc(F)c2)sc(C(=O)Nc2ccc(OC)cc2OC)c1C	0	-5	-1	4	.	.
COc1cccc(NC(=O)C(=O)N/N=C(\C)CC(=O)NC2CCCCCCC2)c1	0	3	-3	-50	.	.
CCCOc1ccc(C(CC(=O)O)NS(=O)(=O)c2ccc([N+](=O)[O-])cc2)cc1 (stereo unspecified)	0	28	-2	-2	.	.
CCn1c(SCC(=O)c2cccs2)nc2c1c(=O)n(C)c(=O)n2C	0	-3	5.3*	-3	0	-1
Cc1onc(-c2ccccc2Cl)c1C(=O)Nc1cccc(C(F)(F)F)c1	0	-21	0	-5	.	.
COc1ccc(NC(=O)c2sc(=S)[nH]c2N)cc1	0	-4	5.0*	-31	-1	-12
OCCNC(=S)Nc1ccccc1	0	8	0	-8	.	.
Cc1ccc(C(=O)Nc2ccc(F)cc2)cc1S(=O)(=O)N1CCCCCC1	0	-1	0	-17	.	.
Cc1nonc1OCCNCCNc1ccccc1[N+](=O)[O-]	0	1	5.6*	1	0	5
CC(C)c1ccc(C(=O)Nc2ccc(N(C)C)cc2)cc1	0	7	19*	7	-1	-11
NC(=O)N/N=C\c1cccc([N+](=O)[O-])c1	0	10	7.6*	0	-1	-4
COc1ccc(C(NC(C)=O)c2cc(Cl)c3cccnc3c2O)cc1OC (stereo unspecified)	0	21	0	4	.	.
C=CCNC(=O)c1cccc(-n2c(=S)[nH]c3cc(Cl)ccc3c2=O)c1	0	-7	2	-10	.	.
O=C(O)c1ccc(CNCc2ccc(Cl)cc2Cl)cc1	1	19	8.9*	15	-1	-15
CCOC(=O)c1sc(NC(=O)c2ccc(Cl)c([N+](=O)[O-])c2)nc1C	0	18	1	0	.	.
Cc1ccc(C(=O)Nc2cc(C(N)=O)cc(C(N)=O)c2)cc1S(=O)(=O)N1CCCCC1	0	11	6.4*	-2	0	4
CSc1ccc(S(=O)(=O)N(CC(=O)O)c2ccc(C)cc2)cc1	1	19	5.8*	6	-1	-11
CCN=C1S/C(=C/c2ccc(-c3ccc(Cl)cc3C(=O)O)o2)C(=O)N1CC	0	-1	0	-1	.	.
SMILES	FBW7 activator	MITF primary	GPR151 ag	TEAD-YAP block	GPR151 confirm	GPR119 ag
CCNC(=S)N1CCN(Cc2ccc(F)cc2)CC1	0	13	6.6*	-2	0	-10
Cc1ccc(C2CC(c3cccs3)=NN2C(=O)CSc2nnc(CNC(=O)Cc3ccccc3)n2CCc2ccccc2)cc1 (stereo unspecified)	0	-3	1	1	.	.
Cc1ccc(C)c(NC(=O)CN(C)S(=O)(=O)c2ccc(Br)cc2)c1	0	-5	0	6	.	.
CCCSc1nc(-c2ccccc2)cc(-c2ccc(OC)cc2)c1C#N	0	-9	2	7	.	.
CCNC(=O)C1=C2c3ccccc3CC(C)(C)N2C(=O)C1=O	0	-3	6.1*	0	0	10
O=C(O)c1cccc(N2CCCC2=O)c1	0	-4	5.4*	-6	0	12
